Screens from PubChem.
NIH3T3 tox – Cytotoxic Profiling in NIH 3T3 Cell Line of Diverse Libraries Using Quantitative High-Throughput Screening | AID 1345082, 2018 | Potency, µM (titrated, usually from 96.7 µM), for inactives: top-dose activity change, negative = cytotoxicity, actives largely listed as inhibitors | NIH 3T3 viability, CellTiter-Glo ATP luminescence, 48-72 h | actives 4.3% (n = 94,000); also: nearly all actives have a fitted effect of over 55% in size
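Cells were seeded at 400 per well, treated with pin-transferred compound, and kept 48 or 72 hr at 37 °C before CellTiter-Glo addition and luminescence imaging of cellular ATP.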
FLuc inh – Firefly luciferase inhibition profiling of diverse chemical library using quantitative high-throughput screening. actives 2.5% (n = 76,000). purified P. pyralis luciferase, luminescence, biochemical. Potency, µM (highest dose often 115 µM), actives largely listed as inhibitors; also: nearly all actives have a fitted effect of over 65% in size
Target sequence (P08659 whole entry, looked up): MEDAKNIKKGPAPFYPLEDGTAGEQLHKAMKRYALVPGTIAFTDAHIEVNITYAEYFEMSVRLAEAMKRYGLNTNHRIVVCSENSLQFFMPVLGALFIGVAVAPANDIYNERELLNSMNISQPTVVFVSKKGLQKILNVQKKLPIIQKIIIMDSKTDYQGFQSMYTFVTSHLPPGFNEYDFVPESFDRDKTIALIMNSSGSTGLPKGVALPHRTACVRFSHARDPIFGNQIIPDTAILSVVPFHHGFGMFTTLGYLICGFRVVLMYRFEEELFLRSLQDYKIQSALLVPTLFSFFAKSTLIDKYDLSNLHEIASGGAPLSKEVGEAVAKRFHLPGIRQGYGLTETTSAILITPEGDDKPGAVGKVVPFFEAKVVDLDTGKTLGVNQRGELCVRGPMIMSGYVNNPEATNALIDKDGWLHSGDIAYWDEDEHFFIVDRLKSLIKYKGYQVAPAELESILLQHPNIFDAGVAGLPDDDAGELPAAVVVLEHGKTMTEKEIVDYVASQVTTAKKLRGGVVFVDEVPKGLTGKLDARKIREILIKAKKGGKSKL
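FLuc 10nM, D-luciferin 10uM, ATP 10uM, Mg acetate 10mM, Tris acetate pH 7.5, Tween/BSA; cpd qHTS; enzyme added last; CCD luminescence.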
HEK cytotox – Cytotoxic Profiling in HEK 293 Cell Line of Diverse Libraries Using Quantitative High-Throughput Screening | HEK 293 viability, ATP luminescence (CellTiter-Glo), 48-72 h | Potency, µM (doses to about 115 µM), without a hit: at the top dose activity change, negative = cytotoxicity, most hits filed as inhibitors | actives 6.6% (n = 94,000); also: nearly all actives have a fitted effect of over 60% in size
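qHTS cytotoxicity; HEK 293, 250 cells/well; compound pinned; 48 or 72 hr, 37 degree Celsius, 5% CO2, 95% humidity; CellTiter-Glo, 10 min RT; luminescence (ATP).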
hNpr1 antagonist – Natriuretic polypeptide receptor (hNpr1) antagonism - Primary qHTS; actives 1.6% (n = 76,000); HEK293 hNpr1 GloSensor cGMP, ANP-stimulated luminescence; Potency, µM (titrated, usually from 46.3 µM), for inactives: top-dose activity change, negative = inhibition, most hits filed as inhibitors; Atrial natriuretic peptide receptor 1 (Homo sapiens), P16066; AID 1347048, 2019; calls by dose curve; also: nearly all actives have a fitted effect of over 60% in size
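Compound pre-incubated 30 min at room temperature on GloSensor-loaded HEK293 cells stably carrying hNpr1 and the pGS-40F cGMP biosensor. Stimulation uses hNppA at 0.1 nM final; luminescence is taken at baseline and 20 min post-agonist.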
Active calls of the source: *; i = inactive; ? = inconclusive; . = not tested or not shown; [ ] = remark or other dose. Rows were chosen to be rich in hits. Some 11% of all compounds tested hit in one or more screens of this group. Unless noted, calls follow the shape of the dose curve; as a rule, active = well fitted curve in the direction sought with a large enough effect; inconclusive = small, poorly fitted or top-dose-only effect, or another doubt; inactive = no such curve, though single readings can be large; an effect the other way counts as inactive or inconclusive. % is scaled to controls: 0 for no effect and ±100 for the full control effect; potency is read from the fitted curve at half-maximal effect.

SMILES | NIH3T3 tox | FLuc inh | HEK cytotox | hNpr1 antagonist
CSc1ccc(-c2cccc(C(=O)NCC(=O)NCc3ccc4c(c3)OCO4)c2)cc1 | -34% | . | ? | .
CCn1ncc(N2CCCC(CC(=O)Nc3cc(OC)cc(OC)c3)C2)cc1=O (centres undefined) | 40µM* | i | -1% | 4%
CC(=O)N1CCN(c2nccc(Nc3ccccc3Cl)n2)CC1 | -28%[138 µM] | . | -19%[172 µM] | .
COc1ccc(C2(C(=O)N3c4ccccc4CC3c3noc(C4CCOCC4)n3)CC2)cc1 (centres undefined) | ? | 25µM* | ? | -4%
CN(Cc1ccccc1)C(=O)Cc1ccc(N(Cc2cccc(F)c2)C(=O)c2ccco2)cc1 | 35µM* | i | ? | -20%
Cc1cnc(C2CCN(CC3CCCCC3)C2)n1Cc1ccccc1 (centres undefined) | 20µM* | . | 22µM* | .
Cc1ccc([S+](=O)([O-])NC2CCCN(Cc3ccc(-c4cc(C)cc(C)c4)cc3)C2)cc1 (centres undefined) | ? | . | 40µM* | .
COc1ccc(-c2noc(-c3cccn3CC(=O)NCCc3ccccc3)n2)cc1F | -7% | i | -20% | -1%
COc1ccc2c(c1)c(CN1CCCCCCN(C)C(=O)[C@@H]3CCC[C@@H]31)cn2C | 28µM* | i | 35µM* | -13%
Cc1cccc(OCC2(CNCC(C)C)C[C@@H](O)[C@@H](O)C2)n1 (some centres undefined) | -2%[138 µM] | i | -7%[172 µM] | 2%[70.6 µM]
O=C1Cc2c(-c3ccccc3Oc3ccccc3)n[nH]c2CN1CCc1ccncc1 | ? | i | ? | -13%[70.6 µM]
Cc1noc2c(NCc3ccccc3)cc(-c3cccnc3)nc12 | ? | i | -21%[172 µM] | 7%[70.6 µM]
CN(C)C(=O)c1nc(-c2ccccc2)c2ccccn12 | ? | i | ? | -1%[70.6 µM]
O=C(Nc1cccc2ccccc12)O[C@@H]1CO[C@H]2[C@@H]1OC[C@@H]2Nc1nccc(-c2ccccc2)n1 | -25% | i | ? | -10%
Cc1ccc(-c2noc([C@@H]3C[C@H](NS(=O)(=O)c4ccc(C)cc4)CN3C)n2)cc1 | 89µM* | 22µM* | 71µM* | ?
Cn1ncc2c(C(=O)NCc3cccc(C(F)(F)F)c3)cc(-c3cccc(C(F)(F)F)c3)nc21 | -4% | . | -16% | .
CCOc1ccc(NC(=O)Cn2c(N3CCC(C)CC3)nc(C)cc2=O)cc1 | ? | i | ? | ?
O=C(CN1C(=O)C(c2ccccc2)=NC12CCCCC2)NC1CCCC1 | ? | i | 28µM* | -1%
COc1ccc(C(=O)N2CCc3nc(-c4ccc(Cl)cc4)nc(-c4ccccc4)c3C2)cc1 | ? | i | 40µM* | 6%
CN(CCn1ccnc1)c1ccc(-c2nc(-c3cccc(Cl)c3)no2)cn1 | ? | 3.2µM* | 35µM* | ?
COc1cc(C)c(-c2nc(Cn3cccn3)c(C)o2)cc1C | -13% | i | ? | 9%
CCCCc1cc(C[C@H]2CNCC[C@H]2CC(=O)Nc2ccccc2)no1 | ? | i | 63µM* | -9%[70.6 µM]
CCN(C(=O)CCC(=O)N1CCc2nc3cc(-c4ccc(OC)cc4)[nH]n3c(=O)c2C1)c1ccccc1 | ? | 16µM* | ? | -2%
O=C1NCCCCCCN(Cc2ccncc2)[C@@H]2CN(C(=O)c3cccs3)CC[C@@H]12 | -5% | i | i | 5%
Cc1cc(C)cc(-c2ccc(C(=O)NCCCn3ccnc3C(C)C)cn2)c1 | ? | i | ? | -19%
SMILES | NIH3T3 tox | FLuc inh | HEK cytotox | hNpr1 antagonist
Cc1noc2c(NC3CCN(C)CC3)cc(-c3cccnc3)nc12 | ? | i | ? | -1%[70.6 µM]
CN(C)C(=O)c1nc2sccn2c1-c1ccc(F)cc1 | -16% | . | -14% | .
Cc1cccc(CN2CC[C@@H]3OCC(=O)N(Cc4ccccc4)[C@H]3CC2)c1 | 100µM* | i | 100µM* | -2%[70.6 µM]
O=C(Nc1cccc(F)c1)N1Cc2[nH]cnc2C[C@H]1c1nc(-c2ccc3c(c2)OCO3)no1 | ? | i | ? | -24%
CCCN(C)C(=O)c1csc(N2CCN(c3cccc(Cl)c3)CC2)n1 | ? | i | 32µM* | ?
Cc1nn2c(c1-c1ccccc1OCc1ccccc1)N(C(=O)c1ccn(C)n1)CCC2 | ? | i | -18%[172 µM] | 0%[70.6 µM]
COc1ccc(NC(=O)C2=NO[C@@H]3CN(CCc4ccccc4)C[C@H]23)cn1 | -23%[138 µM] | i | 100µM* | 1%[70.6 µM]
COCCN1C(=O)[C@@H]2C[C@@H](CN2C2CCCC2)Oc2ccccc21 | -30%[138 µM] | i | ? | -12%[70.6 µM]
CN1c2cc(C(=O)Nc3ccc(Cl)c(F)c3)ccc2C(=O)N2CCCCCC21 (centres undefined) | ? | ? | ? | -4%
O=C(NCc1ccc2c(c1)OCO2)c1ccc(-c2ccc(N3CCSCC3)nc2)cc1 | ? | ? | ? | -8%
O=C(NCc1ccc2c(c1)OCO2)c1ccc2nnc(C3CCOCC3)n2c1 | -3% | . | 3% | .
Cc1ccc(-c2cccc(CN3CCCC3C(=O)NCc3cccs3)c2)cc1Cl (centres undefined) | 16µM* | . | 35µM* | .
CCCCc1ccc(NC(=O)CN2C(=O)NC(c3ccc(C)cc3)C3=C2COC3=O)cc1 (centres undefined) | ? | i | 45µM* | -14%
CN(Cc1cccnc1)Cc1cccc(C(F)(F)F)c1 | -24%[138 µM] | . | -21%[172 µM] | .
COc1ccc(CN2CCN(c3nc(C)ccc3C#N)CC2CCO)cc1C (centres undefined) | ? | i | 50µM* | -19%
Cc1ccccc1C(=O)N1CCC2(CC1)CCN(CCc1ccccc1)c1ccccc1O2 | ? | i | 28µM* | 2%
Cc1ccc(NC(=O)N2CCC(CCNC(=O)c3ccco3)CC2)cc1F | ? | i | -16% | 5%
Cc1ccc(NC(=O)c2ccc3oc(-c4ccncc4)nc3c2)cc1 | -14%[138 µM] | . | ? | .
Cn1ncc2c(C(=O)N3CCCC3)cc(-c3ccccc3F)nc21 | -24%[138 µM] | . | ? | .
Cc1ccccc1Oc1c(CCC(=O)N2CCSCC2)c(C)nn1-c1ccc(F)cc1 | ? | i | ? | -25%
